A selection: hits, their analogues and other compounds. The true share with any hit is near 9.5%.
Pf growth 48h: Primary qHTS for delayed death inhibitors of the malarial parasite plastid, 48 hour incubation; hit rate 5.9% among 310,000; P. falciparum luciferase growth in erythrocytes, 48 h; Potency, µM (doses to about 28.7 µM), for the others: top-dose activity change, negative = inhibition, usual class: inhibitors; active = well fitted inhibition curve with a large enough effect; inconclusive = small, poorly fitted or top-dose-only effect, or another doubt; inactive = no such curve, though single readings can be large or run the other way; also: potency is read from the fitted curve at half-maximal effect; % is scaled to controls: 0 for no effect and ±100 for the full control effect
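Parasite viability was followed by luminescence of a genomically integrated firefly luciferase. Cultures held 0.1% parasitemia at 2% hematocrit (final), incubated under 5% CO2 at 37 C.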
Pf growth 96h: Primary qHTS for delayed death inhibitors of the malarial parasite plastid, 96 hour incubation. hit rate 6.9% among 320,000. Potency, µM (doses to about 28.7 µM), for the others: at the top dose activity change, negative = inhibition, actives largely listed as inhibitors. P. falciparum luciferase reporter growth, 96 h; active = well fitted inhibition curve with a large enough effect; inconclusive = small, poorly fitted or top-dose-only effect, or another doubt; inactive = no such curve, though single readings can be large or run the other way; also: potency is read from the fitted curve at half-maximal effect; % is scaled to controls: 0 for no effect and ±100 for the full control effect
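P. falciparum expressing integrated firefly luciferase, in erythrocytes at 2% hematocrit, 0.05% parasitemia, incubated with compounds 96 h at 37 C, 5% CO2. Growth inhibition read as loss of luminescence; two-generation exposure targets delayed-death apicoplast inhibitors.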
NS1 function inh: qHTS Assay for Inhibitors of Influenza NS1 Protein Function | hit rate 0.4% among 270,000 | Potency, µM (titrated, usually from 46.1 µM), without a hit: at the highest dose activity, positive = more growth | AID 2326, 2010; also: potency is read from the fitted curve at half-maximal effect; actives are rising curves; nearly all actives have a fitted effect of over 50% in size
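In this qHTS, NS1 from influenza A is expressed in budding yeast, where it slows growth. Cells are switched from glucose to 2% galactose medium (pH 6.0, -URA), treated with compound, and growth recovery is read at OD600.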
RE007 growth inh: qHTS Assay for Inhibitors of the HIV-1 protein Vpr | Potency, µM (top dose mostly 92.2 µM), inactives show at the highest dose activity change, negative = less growth, hits mostly inhibitors | S. pombe RE007 Vpr strain, BacTiter-Glo ATP luminescence, 24 h | hit rate 0.21% among 360,000; active = well fitted falling curve with a large enough effect; inconclusive = small, poorly fitted or top-dose-only effect; inactive = no such curve, though single readings can be large or run the other way; also: potency is read from the fitted curve at half-maximal effect; % is scaled to controls: 0 for no effect and ±100 for the full control effect; nearly all actives have a fitted effect of over 50% in size
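Fission yeast strain RE007, carrying one chromosomally integrated HIV-1 vpr copy, was seeded at OD 0.01 in PMG+AL medium with 23 nL pinned compound. After 24 h at 30 °C and 99% humidity, viability was read by BacTiter-Glo luminescence.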
SARS PLP yeast: qHTS of Yeast-based Assay for SARS-CoV PLP; S. cerevisiae expressing SARS-CoV PLpro, growth rescue; Potency, µM (doses to about 32.9 µM), inactives show at the highest dose activity, positive = growth rescue, actives largely listed as activators; hit rate 0.19% among 330,000; also: potency is read from the fitted curve at half-maximal effect; 0% is about no effect; nearly all actives have a fitted effect of over 55% in size
NS1 inh valid: Assay for Inhibitors of Influenza NS1 Protein Function: Hit Validation; shares compounds with NS1 function inh; influenza NS1 function cell assay, 15-point titration; activity change, negative = inhibition, % at 32.9 µM; 1,400 tested, under 10 active; AID 492980, 2010; also: 0% is about no effect
Flu PR8 replic: Assay for Inhibitors of Influenza NS1 Protein Function: Influenza virus replication assay in MDCK cells infected with virus A/PR/8/34 | shares compounds with NS1 function inh | MDCK infected influenza A/PR/8/34, virus titer TCID50; stronger effect = lower value | virus titer (log TCID50), log10 TCID50 at 5 µM | hit rate 30% among 95 | AID 504647, 2011; call rule not given here
Numbers without * were called inactive; ? = inconclusive; / = no result shown; ! = not confirmed by another sample; [ ] = another dose, or the depositor's remark. Unless noted, calls follow the shape of the full dose curve.

SMILES	Pf growth 48h	Pf growth 96h	NS1 function inh	RE007 growth inh	SARS PLP yeast	NS1 inh valid	others
COc1ccc(C(=O)C2CCCN(C(=O)c3csc(C(C)=O)c3)C2)c(C)c1 (stereo not drawn)	-6%	0%	0%	5%	-5%	/
Cc1cc(=O)oc(C)c1C(=O)N1CCCc2ccccc21	35%	54%	4%	23%	-5%	/
COc1ccc(CCNC(=O)CC(c2ccccc2)c2cccc(C)c2O)cc1OC (stereo not drawn)	?	31%	-33%	6%	-1%	/
Cc1cc(NC(=O)CSc2nnc(-c3cccs3)n2N)no1	-29%	0%	?	15%	9%	-7
c1cc(N2CCCC2)ccc1C(c1nnnn1C1CCCCC1)N1CCOCC1 (stereo not drawn)	0%	-2%	11µM*	14%	0%	5
CNC(=O)CSc1nnc(-c2ccco2)n1-c1cccc(C)c1C	?	?	10%	-2%	0%	/
COc1ccc(CCNC(=O)c2ccc3c(c2)N(Cc2ccc(C)cc2)CCS3)cc1OC	10µM*	-21%	7.9µM*	-1%	-4%	0
CCCn1c2ccccc2c2cnn(CC(=O)NCCCN3C(C)CCCC3C)c(=O)c21 (stereo not drawn)	?	?	-1%	0%	-6%	/
Cc1ccc(-c2csc(N3CCC(NS(=O)(=O)c4ccc5c(c4)OCCO5)CC3)n2)cc1	?	9.3µM*	?	-11%	-5%	-1	Flu PR8 replic=7.7
CCCCCN(C(=O)NC(=O)Nc1ccc(C)cc1C)S(C)(=O)=O	-2%	11%	/	-2%	-2%	/
O=C(Cc1cc(=O)[nH][nH]1)N/N=C/c1c(Cl)cccc1Cl	-5%	?	10µM*	4%	17%	?
COCCn1nnnc1C(c1ccccc1)N1CCN(Cc2ccc3c(c2)OCO3)CC1 (stereo not drawn)	6%	62%	4.5µM*	2%	0%	-4
CN(C)c1ccc(NC(=O)CSCc2nc3c(nnn3Cc3ccc(F)cc3)c(=O)[nH]2)cc1	-23%	8.3µM*	6.3µM*	-25%	5%	-5	Flu PR8 replic=7.7
COc1ccc(S(=O)(=O)N(C)C[C@@H]2Oc3c(NS(C)(=O)=O)cccc3C(=O)N([C@@H](C)CO)C[C@H]2C)cc1	/	/	/	5%	?	/
O=C(NCCCN1CCCC1=O)c1cc(S(=O)(=O)N2CCOCC2)ccc1Cl	7%	10%	6%	-12%	-1%	/
CC[C@@H](C)[C@H]1O[C@]2(CC[C@@H]1C)C[C@@H]1C[C@@H](C/C=C(\C)[C@@H](O[C@H]3C[C@H](OC)[C@@H](O[C@H]4C[C@H](OC)[C@@H](O)[C@H](C)O4)[C@H](C)O3)[C@@H](C)/C=C/C=C3\CO[C@@H]4[C@H](O)C(C)=C[C@@H](C(=O)O1)[C@]34O)O2	/	/	7.1µM*	/	/	-1
Cn1c(SCC(=O)c2ccc3c(c2)Cc2ccccc2-3)nnc1-c1cccc(N)c1	?	?	?	-19%	-28%	34
CN(C)c1ccc(NC(=O)CC2NCCNC2=O)cc1 (stereo not drawn)	12%	0.21µM*	3%	13%	/	/
Cc1cc(=O)[nH]c2c(C)cc(S(=O)(=O)N3CCCCC3)cc12	-6%	13µM*	-6%	-1%	-5%	/
O=C1c2ccccc2C(c2nnnn2Cc2ccccc2)N1Cc1ccco1 (stereo not drawn)	/	/	/	11%	/	/
Cc1ccc(N2C(=O)CC(N(O)C3CC(=O)N(c4ccc(C)cc4)C3=O)C2=O)cc1 (stereo not drawn)	9%	26%	20µM*	4%	-5%	?
Cc1ccc(C(=O)Nc2ccc3ccccc3n2)cc1	176%	411%	-1%	-21%	10%	/
Oc1ccc(/C=N/Nc2ncnc3c2ncn3Cc2ccccc2)cc1O	?	?	14µM*	8%	?	0
CCOc1cc(NC(=O)c2ccccn2)c(OCC)cc1NC(=O)c1ccccc1	-14%	43%	2%	3%	0%	/
Cc1ccc(-c2cc(C(=O)O)c3cc(Br)ccc3n2)o1	16%	2%	17%	/	6%	/
SMILES	Pf growth 48h	Pf growth 96h	NS1 function inh	RE007 growth inh	SARS PLP yeast	NS1 inh valid	others
O=C(NC1CCCCC1)c1ccc(Br)o1	7%	188%	-3%	-5%	4%	/
CCN(CC)c1ccc(/C=N/NC(=O)CNC(=O)C2COc3ccccc3O2)c(O)c1 (stereo not drawn)	?	?	-12%	2%	?	/
CC(C)C[C@H](NC(=O)c1nc[nH]c1C(=O)NC(c1ccccc1)c1ccccc1)C(=O)OC(C)(C)C	?	?	10µM*	10%	0%	15
CCOc1cc(/C=C2\C(=O)N(Cc3ccc(C)cc3)C(C)=C2C(=O)OC)ccc1O	?	18%	14µM*	5%	2%	-2
Brc1cccc2sc(N3CCCC3)nc12	49%	95%	/	1%	-3%	/
CNS(=O)(=O)c1ccc(C)cc1	/	115%	?	9%	0%	13
COc1cc2nc(N3CCN(C(=O)C4COc5ccccc5O4)CC3)nc(N)c2cc1OC (stereo not drawn)	4.7µM*	3.7µM*	35µM*!	-15%[18.4 µM]	-4%	-33
Cc1c(Cl)c([N+](=O)[O-])nn1CC(=O)N1CCCC1	-7%	?	?	10%	24%	6
O=C(O)C1=C[C@@H](c2ccc3c(c2)OCO3)C[C@@H](OCCCCO)O1	-17%	55%	-2%	19%	-1%	/
CNC(=O)CC12CC3CC(CC(C3)C1)C2	/	27%	3%	11%	?	/
COc1ccc(S(=O)(=O)N2CCOC2CNC(=O)C(=O)NCCc2c[nH]c3ccccc23)cc1C (stereo not drawn)	?	9.3µM*	14µM*	1%	-3%	1
CCOc1ccc(NC(=S)NC(=O)/C=C/c2ccc(OC)c(OC)c2)c([N+](=O)[O-])c1	?	59%	4µM*	-1%	-1%	-23
